High-throughput results as filed in PubChem BioAssay.
FadD28 binding: inhibitors of Mycobacterium tuberculosis FadD28 bisubstrate binding; FadD28 bisubstrate probe binding, fluorescence polarization; inhibition, % at 12.5 µM; 360,000 compounds, 0.22% hits; in the data active = inhibition above about 8.5%, passing the limit was not always enough; inconclusive = no clear call, values can overlap the other calls
Yp Topo-I inh: blocks Yersinia pestis topoisomerase I activity; Y. pestis Topo-I cleavage product accumulation, plate reader; activity, % at 10 µM; 360,000 compounds, 0.064% hits; in the data active = activity above about 50%, passing the limit was not always enough; inconclusive = no clear call, values can overlap the other calls
PrP UTR inh: suppresses PrP 5' UTR mRNA reporter expression; cell-based PrP 5' UTR mRNA reporter, plate reader; inhibition, % (no concentration beside the values); 340,000 compounds, 0.35% hits; AID 488862; in the data active = inhibition above about 52%
PfHsp40 yeast: restores yeast growth despite PfHsp40 toxicity; S. cerevisiae expressing PfHsp40, growth rescue, ATP luminescence; growth rescue, % at 12.5 µM; 340,000 compounds, 0.68% hits; in the data active = growth rescue above about 28%, passing the limit was not always enough; inconclusive = no clear call, values can overlap the other calls;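 also: yeast W303a lacking pdr1 and pdr3 grown in galactose medium; growth measured after three days at 30 °C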
BioA inh: blocks M. tuberculosis BioA enzyme activity. purified M. tuberculosis BioA enzyme, plate reader. inhibition, % at 9.99 µM. 360,000 compounds, 0.096% hits. AID 602481; in the data active = inhibition above about 40%; inconclusive = no clear call, values can overlap the other calls
A number is an active result; i = inactive; ? = inconclusive; nt = no result given. This is a sample that favours compounds with a hit; in the whole collection about 1.1% have one here.

SMILES	FadD28 binding	Yp Topo-I inh	PrP UTR inh	PfHsp40 yeast	BioA inh
CN(C)c1ccc(/C=C/c2ccc3ccccc3[n+]2C)cc1	i	i	i	52.6	i
COc1ccc(C(=O)CC(=O)C(=O)Nc2cccc(F)c2)cc1	i	i	i	39	i
O=C1N(c2ccc3c(c2)OCCO3)C(c2ccccc2)C1(F)F (configuration not stated)	i	i	i	43	nt
Cc1cc(C)n(-c2ccc(N3CCOCC3)nn2)n1	i	i	i	36	i
CCN(c1ccc(C(=O)CN2C(=O)NC3(CCOc4ccccc43)C2=O)cc1)S(C)(=O)=O (configuration not stated)	i	i	i	i	i
CN(C)C(=O)C[C@H]1CC[C@H]2[C@H](COc3ccc(NC(=O)c4ccc(F)c(F)c4)cc3C(=O)N2C)O1	nt	nt	nt	nt	i
CO[C@@H]1CN(C)C(=O)c2ccc(NS(C)(=O)=O)cc2OC[C@@H](C)N(C(=O)C2CCC2)C[C@H]1C	nt	nt	nt	nt	i
COc1ccc(C(=O)N/N=C(\c2ccccc2)c2ccccn2)cc1	i	i	i	86	i
CC(=O)c1ccc(NC(=O)Cc2ccsc2)cc1	i	i	i	i	i
C[C@@H]1CN([C@H](C)CO)C(=O)c2cc(NC(=O)Nc3ccc4c(c3)OCO4)ccc2O[C@H]1CN(C)S(=O)(=O)c1ccc(F)cc1	nt	nt	nt	nt	i
CC(C)OC(=O)N(C)C[C@H]1OCc2cnnn2CCCC(=O)N([C@@H](C)CO)C[C@@H]1C	nt	nt	nt	nt	i
O=C(CN1C(=O)NC2(CCOc3ccccc32)C1=O)c1ccc(Br)cc1 (configuration not stated)	21	i	i	i	i
O=C(N[C@@H]1CC[C@H](CCn2cc(-c3ccccc3)nn2)O[C@H]1CO)c1ccccc1F	nt	nt	nt	nt	i
C[C@@H]1CCCCO[C@H](CN(C)S(=O)(=O)c2cccs2)[C@H](C)CN([C@@H](C)CO)C(=O)c2cc(NC(=O)CCC(F)(F)F)ccc2O1	nt	nt	nt	nt	i
CCOc1ccc(NS(=O)(=O)c2ccc(Cl)c(N=Nc3c(O)[nH]c(=S)[nH]c3=O)c2)cc1Br	15	i	nt	nt	i
Cc1cc2nc3ccc(=[N+](C)C)cc-3sc2cc1N	i	419	i	i	nt
CCS(=O)(=O)Nc1ccc2c(c1)C(=O)N(C)C[C@@H](OC)[C@H](C)CN(C(=O)c1ccc3c(c1)OCO3)[C@H](C)CO2	nt	nt	nt	nt	i
CO[C@@H]1CN(C)C(=O)c2cc(NS(=O)(=O)c3ccccc3C)ccc2OC[C@H](C)NC[C@H]1C	nt	nt	nt	nt	i
C[C@H](CO)N1C[C@H](C)[C@@H](CN(C)Cc2ccc(C(=O)O)cc2)Oc2ccc(NC(=O)C3CCCCC3)cc2CC1=O	nt	nt	nt	nt	i
CC(C)CC(NC(=O)C1CCCN1C(=O)CNC(=O)OCc1ccccc1)C(=O)O (configuration not stated)	i	i	i	i	i
O=C(O)c1ccc(N/N=C/c2ccc(-c3ccccc3)cc2)cc1	19	i	i	i	nt
CCCCCCCCCCCCCCC(O)C[N+](C)(CCO)CCO (configuration not stated)	17	i	i	i	nt
CCC(C(=O)OC)n1cnc2scc(-c3ccc(C)c(C)c3)c2c1=O (configuration not stated)	i	i	i	166	i
Clc1ccc(OCc2nn3c(C4CCCCC4)nnc3s2)cc1	i	54	i	i	i
O=C(c1ccc(N2CCN(C(=O)c3ccccc3Br)CC2)cc1)c1cccc(F)c1	i	i	i	34	i
SMILES	FadD28 binding	Yp Topo-I inh	PrP UTR inh	PfHsp40 yeast	BioA inh
CSC1=NSC2=NC(=O)/C(=C\c3coc4ccccc4c3=O)C(=N)N12	i	i	i	i	nt
COc1ccc(S(=O)(=O)Nc2ccc3c(c2)CC(=O)N([C@H](C)CO)C[C@H](C)[C@@H](CN(C)Cc2ccc(C(F)(F)F)cc2)O3)cc1	nt	nt	nt	nt	i
CO[C@@H]1CN(C)C(=O)c2ccc(NC(=O)C3CCOCC3)cc2OC[C@@H](C)N(CC2CCCCC2)C[C@H]1C	nt	nt	nt	nt	i
O=C(c1ccc(C(=O)N2CCCc3ccccc32)s1)N1CCCc2ccccc21	i	i	i	51	i
O=C1c2ccccc2CCCC12N=NCC2c1cccc2ccccc12 (configuration not stated)	i	i	i	109	i
CNC[C@@H]1Oc2ccc(NC(=O)Nc3cccc4ccccc34)cc2C(=O)N([C@@H](C)CO)C[C@H]1C	nt	nt	nt	nt	i
Cc1ccc2nc(Cl)c3nnnn3c2c1	i	i	i	84.9	i
COc1ccc(C2C(C(C)=O)=C(C)N=c3s/c(=C\c4cc(C)n(C)c4C)c(=O)n32)c(OC)c1 (configuration not stated)	11.7	i	i	i	i
Cc1ccc(S(=O)(=O)N2[C@@H](c3cccc(Cl)c3)C(C(=O)O)=CC[C@H]2c2cccc(Cl)c2)cc1	13.5	i	i	i	i
CS(=O)(=O)N1[C@H](C#N)[C@@H](c2ccccc2)[C@H]1CO	nt	nt	nt	nt	i
CCC(=O)N(C)C[C@@H]1Oc2cc(-c3ccc(C#N)cc3)ccc2S(=O)(=O)N([C@@H](C)CO)C[C@H]1C	nt	nt	nt	nt	i
Cc1cccc(NC(=O)CN2C(=O)N/C(=C\c3ccccc3OCc3ccc(C(=O)O)cc3)C2=O)c1	42	i	i	i	i
Cc1nc(-c2ccc(S(=O)(=O)Nc3ccc(Br)cc3Cl)s2)cs1	i	i	i	26	i
Cc1cccc(NC(=O)CSc2ccc(-c3ccccn3)nn2)c1C	i	i	i	200	nt
CCOC(=O)C1=Nc2ccccc2C1=[N+]=[N-]	i	i	i	33	nt
O=C(C[C@H]1C=C[C@H](NC(=O)CCN2CCCCC2)[C@H](CO)O1)Nc1ccc(-c2ccccc2)cc1	nt	nt	nt	nt	i
CO[C@H]1CN(C)C(=O)c2ccc(NC(=O)C3CC3)cc2OC[C@H](C)N(Cc2cccc(F)c2)C[C@H]1C	nt	nt	nt	nt	i
CN(C(=O)c1cccc(NC(=O)Cc2ccc(NC(=O)C3CCN(S(=O)(=O)c4cccc([N+](=O)[O-])c4)CC3)cc2)c1)C1CCCC1	i	i	i	120.0	i
COc1cc(C2C3C(C)N(C)C(=O)N(C)C3N(C)C(=O)N2C)ccc1O (configuration not stated)	i	i	i	52	i
C[C@H](NC(=O)[C@H]1[C@H](CO)[C@H]2Cn3c(cccc3=O)[C@@H]1N2C(=O)C1CCCC1)c1ccccc1	nt	nt	nt	nt	i
Cc1noc(C)c1NC(=O)N(C)C[C@H]1Oc2ccc(NC(=O)CCN3CCOCC3)cc2C(=O)N([C@@H](C)CO)C[C@@H]1C	nt	nt	nt	nt	i
CCc1cccc2c(C(=O)COC(=O)/C=C/c3ccc(O)c(OC)c3)c[nH]c12	35	i	i	i	i
COc1ccc2c(c1)C(NC(C)=O)CCc1cc(OC)c(OC)c(OC)c1-2 (configuration not stated)	i	i	i	i	nt
C[C@H]1CN([C@@H](C)CO)C(=O)c2cc(C#CC3CCCCC3)cnc2O[C@H]1CN(C)Cc1cncnc1	nt	nt	nt	nt	i
CCc1ccc(NC(=O)CSc2ccccn2)cc1	i	i	i	62	nt
CCOC(=O)C(C)Oc1cccc2c(=O)n(CC(=O)Nc3ccc(OC)cc3)ccc12 (configuration not stated)	i	i	nt	nt	i
